For some assays here: Results with a measured potency or affinity are listed apart. Activity calls are given as the source filed them. Unless noted, the rule behind the calls is not given here.
Legend:
[1] = antimalarial activity against Dd2 strain (AID 2302;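 active = growth inhibition above 50% at the single 2 µM test dose, taken to imply half-maximal potency below 2 µM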;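 note: 0% = DMSO untreated growth and 100% = chloroquine plus artemisinin killed control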); conditions: P. falciparum Dd2 in RBCs, LDH growth readout, 72 h; at 2 µM; stronger effect = higher value
[2] = HepG2 cytotoxicity, primary screen, cytotoxicity control for P. falciparum antimalarial project, cell-based, ATP luminescence (AID 2303;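 active = inhibition above 50%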;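 note: 0% = DMSO wells and 100% = digitonin-killed cells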); conditions: HepG2 viability, 24-48 h, at 10 µM, stronger effect = higher value
[3] = target: L-lactate dehydrogenase (Plasmodium falciparum (isolate CDC / Honduras)) (UniProt Q27743); test: PfLDH activity inhibition – cell lysate, 3D7 strain, counter-screen for P. falciparum growth inhibition project (AID 2304);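 note: 0% = vehicle and 100% = reference inhibitor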; conditions: P. falciparum 3D7 crude extract, LDH APAD/NBT absorbance; at 2 µM; stronger effect = higher value
[4] = inhibition of 3D7 malaria parasite growth – strain 3D7 (AID 2306);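 note: 0% = DMSO wells and 100% = chloroquine plus artemisinin control wells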; conditions: P. falciparum 3D7 erythrocytic growth, LDH absorbance, 72 h; at 2 µM; stronger effect = higher value
[5] = target: Calcium-dependent protein kinase 1 (Plasmodium falciparum (isolate 3D7)) (UniProt P62344); test: PfCDPK1 kinase inhibitors, biochemical, TCAMS library (AID 1159585; cut-off not given, nearly all actives have IC50 up to about 0.98 µM;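 note: inhibitors leave more ATP so luminescence rises with inhibition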); conditions: recombinant PfCDPK1, Kinase-Glo ATP depletion luminescence
[6] = target: Plasmodium falciparum protein kinase 6 (PK6, PF3D7_1337100) (UniProt Q8IDW1); test: PfPK6 kinase inhibitors, biochemical, TCAMS library (AID 1159586); conditions: recombinant PfPK6, Kinase-Glo ATP depletion luminescence
[7] = target: Protein kinase 7 (PK7), Plasmodium falciparum 3D7 (PF3D7_0213400) (UniProt Q7YTF7); test: inhibition of Plasmodium PK7 catalytic activity – biochemical, TCAMS antimalarial set, Kinase-Glo luminescence (AID 1159587); conditions: recombinant PfPK7, Kinase-Glo ATP depletion luminescence
[8] = target: Calcium-dependent protein kinase 4 (Plasmodium falciparum (isolate 3D7)) (UniProt Q8IBS5); test: PfCDPK4 kinase inhibitors, biochemical, TCAMS library (AID 1159588; cut-off not given, nearly all actives have IC50 up to about 0.91 µM); conditions: recombinant PfCDPK4, Kinase-Glo ATP depletion luminescence
Calcium-dependent protein kinase 4 (Plasmodium falciparum (isolate 3D7)), sequence (Q8IBS5 whole entry, looked up): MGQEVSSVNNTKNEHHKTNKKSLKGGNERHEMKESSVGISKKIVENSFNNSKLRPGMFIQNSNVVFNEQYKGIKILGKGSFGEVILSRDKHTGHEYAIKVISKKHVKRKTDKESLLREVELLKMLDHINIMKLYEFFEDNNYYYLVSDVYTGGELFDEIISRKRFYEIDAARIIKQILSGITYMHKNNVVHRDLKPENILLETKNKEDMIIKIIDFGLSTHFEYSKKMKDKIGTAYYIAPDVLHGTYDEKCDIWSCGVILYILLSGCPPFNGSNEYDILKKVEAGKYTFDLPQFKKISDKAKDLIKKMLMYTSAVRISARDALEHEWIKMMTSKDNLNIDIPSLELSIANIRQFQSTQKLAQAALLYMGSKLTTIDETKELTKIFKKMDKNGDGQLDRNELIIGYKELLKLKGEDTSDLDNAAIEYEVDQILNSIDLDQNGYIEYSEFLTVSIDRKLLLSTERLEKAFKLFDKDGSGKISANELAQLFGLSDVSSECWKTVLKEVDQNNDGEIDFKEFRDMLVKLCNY

L-lactate dehydrogenase (Plasmodium falciparum (isolate CDC / Honduras)), sequence (Q27743 whole entry, looked up): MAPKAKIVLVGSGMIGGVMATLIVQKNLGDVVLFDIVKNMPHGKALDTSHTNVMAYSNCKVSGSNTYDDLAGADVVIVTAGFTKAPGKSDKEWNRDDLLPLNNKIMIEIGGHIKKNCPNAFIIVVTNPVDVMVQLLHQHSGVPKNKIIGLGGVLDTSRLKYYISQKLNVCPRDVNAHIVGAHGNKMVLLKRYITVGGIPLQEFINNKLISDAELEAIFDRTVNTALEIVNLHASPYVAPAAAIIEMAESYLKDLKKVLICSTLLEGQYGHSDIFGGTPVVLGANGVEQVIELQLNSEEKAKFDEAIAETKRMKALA
Calcium-dependent protein kinase 1 (Plasmodium falciparum (isolate 3D7)), sequence (P62344 whole entry, looked up): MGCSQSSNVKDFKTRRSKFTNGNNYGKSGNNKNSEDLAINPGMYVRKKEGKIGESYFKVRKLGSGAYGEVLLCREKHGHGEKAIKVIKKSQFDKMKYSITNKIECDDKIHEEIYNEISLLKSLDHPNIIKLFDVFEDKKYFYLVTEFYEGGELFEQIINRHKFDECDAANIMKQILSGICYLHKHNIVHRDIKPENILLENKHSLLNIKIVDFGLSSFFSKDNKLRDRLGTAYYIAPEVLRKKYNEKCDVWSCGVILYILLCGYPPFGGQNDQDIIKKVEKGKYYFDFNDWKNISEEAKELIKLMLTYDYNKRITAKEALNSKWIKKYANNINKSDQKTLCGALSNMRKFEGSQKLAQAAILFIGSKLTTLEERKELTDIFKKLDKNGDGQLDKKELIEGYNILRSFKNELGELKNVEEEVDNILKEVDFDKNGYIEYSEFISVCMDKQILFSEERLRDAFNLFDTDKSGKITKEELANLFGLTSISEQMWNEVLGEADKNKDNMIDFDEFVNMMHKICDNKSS
Plasmodium falciparum protein kinase 6 (PK6, PF3D7_1337100), sequence (Q8IDW1 1-305): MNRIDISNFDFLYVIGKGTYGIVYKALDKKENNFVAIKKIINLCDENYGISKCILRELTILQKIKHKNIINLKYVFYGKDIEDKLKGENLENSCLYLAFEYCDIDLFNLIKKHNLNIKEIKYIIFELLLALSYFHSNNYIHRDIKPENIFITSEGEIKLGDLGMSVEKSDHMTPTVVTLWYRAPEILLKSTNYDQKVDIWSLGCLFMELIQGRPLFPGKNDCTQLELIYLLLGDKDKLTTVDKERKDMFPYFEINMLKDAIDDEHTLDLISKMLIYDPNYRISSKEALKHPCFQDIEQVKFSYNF
Protein kinase 7 (PK7), Plasmodium falciparum 3D7 (PF3D7_0213400), sequence (Q7YTF7 1-343): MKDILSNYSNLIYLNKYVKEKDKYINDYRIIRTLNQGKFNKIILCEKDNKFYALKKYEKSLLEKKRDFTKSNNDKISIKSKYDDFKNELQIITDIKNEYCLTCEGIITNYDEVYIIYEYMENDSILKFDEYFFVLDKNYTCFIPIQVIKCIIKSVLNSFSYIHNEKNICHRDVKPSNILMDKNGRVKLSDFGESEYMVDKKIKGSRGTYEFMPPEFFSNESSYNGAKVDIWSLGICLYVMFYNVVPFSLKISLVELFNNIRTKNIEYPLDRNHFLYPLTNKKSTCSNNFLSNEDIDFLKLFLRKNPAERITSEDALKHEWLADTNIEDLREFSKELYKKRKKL

N#Cc1cncc(-c2nc3c(N4CCN(c5cnccn5)CC4)cccc3n2CCNCc2ccccc2)c1
active: growth inhibition [4] 99%
inactive: growth inhibition [1] 31% | inhibition [2] 0% | inhibition [3] 4% | outcome [5] | outcome [6] | outcome [7] | outcome [8]

CCCCCC(C)N=C(Nc1ccc(C#N)cc1O)Nc1ccccc1Br (stereo not given)
inactive: inhibition [2] 2% | inhibition [3] -3% | outcome [5] | outcome [6] | outcome [7] | outcome [8]
active: growth inhibition [1] 95% | growth inhibition [4] 98%

Cc1cc(=O)c(-c2ccc(Oc3cccc(Cl)c3)cc2)c(C)[nH]1
inactive: inhibition [2] 23% | inhibition [3] 0% | outcome [5] | outcome [6] | outcome [7] | outcome [8]
active: growth inhibition [1] 89% | growth inhibition [4] 95%

O=C(Nc1cccc(Cl)c1Cl)Nc1ccnc2ccccc12
inactive: growth inhibition [1] 47% | inhibition [2] 31% | inhibition [3] 4% | outcome [5] | outcome [6] | outcome [7] | outcome [8]
active: growth inhibition [4] 100%

Clc1ccc(OCc2ccccc2)c(Cc2ccc(-c3nc4ccncc4[nH]3)o2)c1
active: growth inhibition [4] 99%
inactive: growth inhibition [1] 6% | inhibition [2] 2% | inhibition [3] -2% | outcome [5] | outcome [6] | outcome [7] | outcome [8]

O=C(CCCCCNC(=O)c1ccc(O)c(-c2ccc(Cl)c(Cl)c2)c1)NC1CCCCCC1
inactive: growth inhibition [1] 3% | inhibition [2] -4% | inhibition [3] 2% | outcome [5] | outcome [6] | outcome [7] | outcome [8]
active: growth inhibition [4] 92%

O=C(NCCCCCN1CCCN(C(=O)Nc2ccc(Cl)c(C(F)(F)F)c2)CC1)[C@@H]1C[C@H]1c1ccc(Cl)c(Cl)c1
active: growth inhibition [4] 100%
inactive: growth inhibition [1] 1% | inhibition [2] 41% | inhibition [3] 3% | outcome [5] | outcome [6] | outcome [7] | outcome [8]

N=C(N)c1ccc2nc(SCc3ccccc3)[nH]c2c1
inactive: inhibition [2] -1% | inhibition [3] 1% | outcome [5] | outcome [6] | outcome [7] | outcome [8]
active: growth inhibition [1] 100% | growth inhibition [4] 97%

O=C(Nc1cccc(CN2CCN(C(=O)c3cccs3)CC2)c1)c1cccs1
inactive: inhibition [2] -2% | inhibition [3] 3% | outcome [5] | outcome [6] | outcome [7] | outcome [8]
active: growth inhibition [1] 91% | growth inhibition [4] 95%

Cc1ccccc1N1CCN(c2ccc(C(=O)Nc3ccccc3)cn2)CC1
inactive: inhibition [2] 44% | inhibition [3] -5% | outcome [5] | outcome [6] | outcome [7] | outcome [8]
active: growth inhibition [1] 69% | growth inhibition [4] 95%

CN1CCN(CCCN(Cc2cccc(-c3cccc(CNC4CCCC4)c3)c2)C(=O)/C=C/c2ccccc2)CC1
inactive: inhibition [3] -5% | outcome [5] | outcome [6] | outcome [7] | outcome [8]
active: growth inhibition [1] 99% | inhibition [2] 84% | growth inhibition [4] 101%

Cc1cc(N[C@@H](Cc2ccccc2)C(=O)NCc2cccs2)nc(NCCc2ccc(F)cc2)n1
active: growth inhibition [1] 83% | growth inhibition [4] 100%
inactive: inhibition [2] 3% | inhibition [3] 3% | outcome [5] | outcome [6] | outcome [7] | outcome [8]

COc1ccccc1C1CC(c2ccccc2)=NN1C(=O)c1ccco1 (stereo not given)
inactive: inhibition [2] 12% | inhibition [3] -2% | outcome [5] | outcome [6] | outcome [7] | outcome [8]
active: growth inhibition [1] 95% | growth inhibition [4] 97%

Oc1ccc2[nH]cc(C3CCN(CCC(c4ccccc4)c4ccccc4)CC3)c2c1
active: growth inhibition [4] 90%
inactive: growth inhibition [1] 42% | inhibition [2] 27% | inhibition [3] -3% | outcome [5] | outcome [6] | outcome [7] | outcome [8]

CN(C)CCOc1cc(NC(=O)Nc2ccc(-c3ccccc3)cc2)ccc1I
active: growth inhibition [4] 101%
inactive: growth inhibition [1] 45% | inhibition [2] 9% | inhibition [3] -3% | outcome [5] | outcome [6] | outcome [7] | outcome [8]

Fc1ccc2nc(Nc3nc(-c4ccccn4)cs3)sc2c1
active: growth inhibition [1] 100% | growth inhibition [4] 102%
inactive: inhibition [2] 42% | inhibition [3] 3% | outcome [5] | outcome [6] | outcome [7] | outcome [8]

CC(C)N(CCOc1ccc2c(c1)N(C(=O)Nc1cc(Br)cc(C(F)(F)F)c1)CC2)C(C)C
inactive: inhibition [2] 8% | inhibition [3] 5% | outcome [5] | outcome [6] | outcome [7] | outcome [8]
active: growth inhibition [1] 100% | growth inhibition [4] 101%

COc1ccc(-c2cccc(CNCc3ccc(F)cc3)c2)cc1S(=O)(=O)NCCN1CCCC1
inactive: growth inhibition [1] 16% | inhibition [2] 20% | inhibition [3] 4% | outcome [5] | outcome [6] | outcome [7] | outcome [8]
active: growth inhibition [4] 101%

COc1ccc(NC(=O)c2ccc(Br)c(C)c2)cc1N1CCN(CCCc2c[nH]c3ccccc23)CC1
active: growth inhibition [1] 64% | growth inhibition [4] 102%
inactive: inhibition [2] 21% | inhibition [3] 0% | outcome [5] | outcome [6] | outcome [7] | outcome [8]

O=C(Nc1ccc(-c2csc(-c3nc4ccccc4[nH]3)c2)cc1)Nc1ccc(Cl)c(Cl)c1
active: inhibition [2] 75% | growth inhibition [4] 93%
inactive: growth inhibition [1] 18% | inhibition [3] -6% | outcome [5] | outcome [6] | outcome [7] | outcome [8]

CS(=O)(=O)NCCCNCc1cccc(-c2ccc(-c3nc4ccccc4[nH]3)s2)c1
active: growth inhibition [4] 90%
inactive: growth inhibition [1] -1% | inhibition [2] 24% | inhibition [3] 6% | outcome [5] | outcome [6] | outcome [7] | outcome [8]

Cc1nc2c(s1)c(=O)cc(CCc1cccc(F)c1F)n2CC(=O)N(Cc1ccc(-c2ccc(C(F)(F)F)cc2)cc1)C1CCN(C(C)C)CC1
inactive: inhibition [3] 0% | outcome [5] | outcome [6] | outcome [7] | outcome [8]
active: growth inhibition [1] 82% | inhibition [2] 98% | growth inhibition [4] 100%

CCN1CCC(N(Cc2ccc(-c3ccc(C(F)(F)F)s3)cc2)C(=O)Cn2c(CCc3cccc(F)c3F)nc(=O)c3ccccc32)CC1
active: growth inhibition [1] 95% | growth inhibition [4] 93%
inactive: inhibition [2] 47% | inhibition [3] 7% | outcome [5] | outcome [6] | outcome [7] | outcome [8]

COc1ccc(CCn2c(=N)c(C(=O)NCc3ccccc3)cc3c(=O)n4ccccc4nc32)cc1
active: growth inhibition [4] 100%
inactive: growth inhibition [1] 18% | inhibition [2] 14% | inhibition [3] -1% | outcome [5] | outcome [6] | outcome [7] | outcome [8]

CC1CCCN(c2ccc(NC(=O)c3cccs3)cc2[N+](=O)[O-])C1 (stereo not given)
active: growth inhibition [1] 96% | growth inhibition [4] 96%
inactive: inhibition [2] 14% | inhibition [3] -2% | outcome [5] | outcome [6] | outcome [7] | outcome [8]

CCOc1ccccc1CCNC(C)Cc1ccc(C(=O)Nc2ccc(CC(C)NCCc3cccc(Cl)c3)cc2)cc1 (stereo not given)
active: growth inhibition [1] 59% | inhibition [2] 100% | growth inhibition [4] 97%
inactive: inhibition [3] -3% | outcome [5] | outcome [6] | outcome [7] | outcome [8]

O=c1[nH]c2c(cc1CNC1CCCCC1)c(-c1cccc(F)c1)nn2-c1ccccc1
inactive: inhibition [2] 6% | inhibition [3] 7% | outcome [5] | outcome [6] | outcome [7] | outcome [8]
active: growth inhibition [1] 89% | growth inhibition [4] 95%

COc1cc(NC(=O)CCCCCCCN2CCN(C)CC2)c2ncccc2c1
inactive: inhibition [2] 2% | inhibition [3] 1% | outcome [5] | outcome [6] | outcome [7] | outcome [8]
active: growth inhibition [1] 83% | growth inhibition [4] 95%

CC(C)(C)c1ccc(OCCCON2C(N)=NC(N)=NC2(C)C)c(C(C)(C)C)c1
inactive: inhibition [3] 2% | outcome [5] | outcome [6] | outcome [7] | outcome [8]
active: growth inhibition [1] 97% | inhibition [2] 64% | growth inhibition [4] 93%

COc1ccc(CNC(=O)c2cnc3c(O)cccc3c2Nc2cccc(NC(=O)c3ccc(F)cc3)c2)cc1
active: growth inhibition [1] 65% | inhibition [2] 50% | growth inhibition [4] 91%
inactive: inhibition [3] 2% | outcome [5] | outcome [6] | outcome [7] | outcome [8]

COc1cc(C)nc2ccc(NC(=O)c3ccc(C(=O)Nc4ccc5nc(C)cc(OC)c5c4)cc3)cc12
inactive: inhibition [2] 27% | inhibition [3] -5% | outcome [5] | outcome [6] | outcome [7] | outcome [8]
active: growth inhibition [1] 72% | growth inhibition [4] 96%

Cn1cc(C2CCN(CCCCNC(=O)c3ccc(C(=O)Nc4ccc(C#N)cc4)cc3)CC2)c2ccccc21
inactive: inhibition [2] 16% | inhibition [3] -4% | outcome [5] | outcome [6] | outcome [7] | outcome [8]
active: growth inhibition [1] 58% | growth inhibition [4] 100%

C=CCOc1ccc2ccccc2c1CNCCCCCCNCc1c(OCC=C)ccc2ccccc12
inactive: inhibition [3] 3% | outcome [5] | outcome [6] | outcome [7] | outcome [8]
active: growth inhibition [1] 98% | inhibition [2] 99% | growth inhibition [4] 100%

O=[N+]([O-])c1cccc(NC(=S)N2CCCN(Cc3ccc(C(F)(F)F)cc3)CC2)c1
inactive: growth inhibition [1] 49% | inhibition [2] 11% | inhibition [3] 0% | outcome [5] | outcome [6] | outcome [7] | outcome [8]
active: growth inhibition [4] 90%

CC(C)(C)OC(=O)n1cc(C2CCN(CCCC34CCCc5cccc(c53)NC4=O)CC2)c2ccncc21 (stereo not given)
inactive: growth inhibition [1] -2% | inhibition [2] 20% | inhibition [3] -5% | outcome [5] | outcome [6] | outcome [7] | outcome [8]
active: growth inhibition [4] 92%

Cc1[nH]c(C)c(C(F)(F)F)c(=O)c1-c1ccc(Oc2ccc(OC(F)(F)F)cc2)cc1
active: growth inhibition [1] 96% | growth inhibition [4] 97%
inactive: inhibition [2] 0% | inhibition [3] -6% | outcome [5] | outcome [6] | outcome [7] | outcome [8]

CCCCCCCN1CC[C@@H](CCCc2ccnc3ccc(OCC4CCCNC4)cc23)[C@@H](CC)C1 (stereo not given in full)
inactive: inhibition [3] -1% | outcome [5] | outcome [6] | outcome [7] | outcome [8]
active: growth inhibition [1] 100% | inhibition [2] 99% | growth inhibition [4] 98%

c1ccc(COc2ccc(COc3ccc(Cn4ccnc4)cc3)cc2)cc1
inactive: growth inhibition [1] 45% | inhibition [2] 9% | inhibition [3] 0% | outcome [5] | outcome [6] | outcome [7] | outcome [8]
active: growth inhibition [4] 86%

Cc1c(C)n(Cc2ccccc2)c2ncnc(OC3CCN(CC(=O)NCC4CC4)CC3)c12
inactive: inhibition [2] 17% | inhibition [3] -3% | outcome [5] | outcome [6] | outcome [7] | outcome [8]
active: growth inhibition [1] 79% | growth inhibition [4] 92%

CC(=NNC(=S)Nc1ccccc1Cl)c1ccccn1
active: growth inhibition [1] 99% | inhibition [2] 69% | growth inhibition [4] 100%
inactive: inhibition [3] 6% | outcome [5] | outcome [6] | outcome [7] | outcome [8]

— PubChem BioAssay
